We go through 36 molecules from PubChem BioAssay.

Chain of Neurogenic locus notch homolog protein 2 (Homo sapiens) (Q04721 whole entry, looked up): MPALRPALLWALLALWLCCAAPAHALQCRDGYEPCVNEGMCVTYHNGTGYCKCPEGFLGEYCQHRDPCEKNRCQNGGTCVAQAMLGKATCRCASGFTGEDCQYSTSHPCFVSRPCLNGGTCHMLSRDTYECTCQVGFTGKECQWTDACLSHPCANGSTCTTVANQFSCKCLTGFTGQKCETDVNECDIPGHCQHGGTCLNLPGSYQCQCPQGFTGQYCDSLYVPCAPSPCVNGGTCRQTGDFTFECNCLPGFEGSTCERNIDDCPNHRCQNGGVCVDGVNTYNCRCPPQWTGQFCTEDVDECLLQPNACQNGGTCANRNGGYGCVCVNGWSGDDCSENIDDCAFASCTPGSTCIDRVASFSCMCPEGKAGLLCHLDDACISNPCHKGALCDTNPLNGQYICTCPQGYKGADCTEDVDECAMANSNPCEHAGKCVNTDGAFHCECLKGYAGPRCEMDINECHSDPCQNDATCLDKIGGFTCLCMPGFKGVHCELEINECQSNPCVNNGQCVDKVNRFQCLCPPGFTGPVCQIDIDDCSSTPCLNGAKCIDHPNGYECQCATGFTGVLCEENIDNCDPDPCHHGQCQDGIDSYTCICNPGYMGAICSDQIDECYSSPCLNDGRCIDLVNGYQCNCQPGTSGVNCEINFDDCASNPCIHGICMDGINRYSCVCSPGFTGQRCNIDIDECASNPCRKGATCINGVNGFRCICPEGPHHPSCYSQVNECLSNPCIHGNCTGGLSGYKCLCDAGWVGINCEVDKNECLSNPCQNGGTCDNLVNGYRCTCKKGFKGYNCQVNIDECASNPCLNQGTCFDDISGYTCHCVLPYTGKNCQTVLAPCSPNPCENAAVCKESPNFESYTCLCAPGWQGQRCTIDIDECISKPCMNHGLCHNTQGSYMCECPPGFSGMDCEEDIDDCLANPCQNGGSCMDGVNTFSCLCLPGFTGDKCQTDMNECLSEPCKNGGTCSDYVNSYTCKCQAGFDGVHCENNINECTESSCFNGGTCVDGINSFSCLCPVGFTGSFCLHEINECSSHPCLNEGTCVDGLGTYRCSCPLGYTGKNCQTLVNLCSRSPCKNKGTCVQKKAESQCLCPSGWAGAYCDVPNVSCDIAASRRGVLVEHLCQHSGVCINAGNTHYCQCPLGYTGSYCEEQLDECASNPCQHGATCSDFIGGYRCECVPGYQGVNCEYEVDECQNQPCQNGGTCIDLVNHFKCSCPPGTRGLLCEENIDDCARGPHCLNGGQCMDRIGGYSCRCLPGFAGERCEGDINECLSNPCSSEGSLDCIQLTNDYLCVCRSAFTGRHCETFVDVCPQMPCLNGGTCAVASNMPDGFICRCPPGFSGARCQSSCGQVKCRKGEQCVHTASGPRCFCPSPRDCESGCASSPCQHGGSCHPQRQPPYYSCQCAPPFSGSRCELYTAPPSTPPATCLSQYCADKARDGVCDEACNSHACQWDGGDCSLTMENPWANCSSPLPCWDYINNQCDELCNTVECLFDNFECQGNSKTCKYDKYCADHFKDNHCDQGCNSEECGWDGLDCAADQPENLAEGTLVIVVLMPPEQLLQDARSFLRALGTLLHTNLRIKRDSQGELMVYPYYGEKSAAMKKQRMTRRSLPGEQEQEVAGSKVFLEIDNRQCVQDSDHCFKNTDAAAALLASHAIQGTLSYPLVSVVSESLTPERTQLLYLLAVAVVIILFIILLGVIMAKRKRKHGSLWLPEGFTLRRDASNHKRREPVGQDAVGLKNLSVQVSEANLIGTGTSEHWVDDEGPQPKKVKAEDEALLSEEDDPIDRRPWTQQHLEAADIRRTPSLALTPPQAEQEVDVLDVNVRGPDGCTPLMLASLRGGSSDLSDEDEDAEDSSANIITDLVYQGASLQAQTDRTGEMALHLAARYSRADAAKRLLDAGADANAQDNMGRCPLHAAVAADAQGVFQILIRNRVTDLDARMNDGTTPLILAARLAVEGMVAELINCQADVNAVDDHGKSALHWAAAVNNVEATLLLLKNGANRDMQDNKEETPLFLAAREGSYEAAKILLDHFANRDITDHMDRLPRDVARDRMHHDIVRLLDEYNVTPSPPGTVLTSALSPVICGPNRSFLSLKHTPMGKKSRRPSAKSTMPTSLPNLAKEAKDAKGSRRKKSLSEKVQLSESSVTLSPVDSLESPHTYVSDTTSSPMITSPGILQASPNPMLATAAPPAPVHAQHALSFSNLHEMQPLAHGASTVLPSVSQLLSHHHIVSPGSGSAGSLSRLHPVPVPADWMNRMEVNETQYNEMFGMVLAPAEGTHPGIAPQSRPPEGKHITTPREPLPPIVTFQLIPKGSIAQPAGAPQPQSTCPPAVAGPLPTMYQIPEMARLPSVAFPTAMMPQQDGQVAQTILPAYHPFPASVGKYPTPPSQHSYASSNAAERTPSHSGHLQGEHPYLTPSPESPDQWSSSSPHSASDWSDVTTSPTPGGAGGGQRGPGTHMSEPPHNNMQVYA
Chain of Pro-neuregulin-1, membrane-bound isoform (Homo sapiens) (Q02297 whole entry, looked up, canonical isoform): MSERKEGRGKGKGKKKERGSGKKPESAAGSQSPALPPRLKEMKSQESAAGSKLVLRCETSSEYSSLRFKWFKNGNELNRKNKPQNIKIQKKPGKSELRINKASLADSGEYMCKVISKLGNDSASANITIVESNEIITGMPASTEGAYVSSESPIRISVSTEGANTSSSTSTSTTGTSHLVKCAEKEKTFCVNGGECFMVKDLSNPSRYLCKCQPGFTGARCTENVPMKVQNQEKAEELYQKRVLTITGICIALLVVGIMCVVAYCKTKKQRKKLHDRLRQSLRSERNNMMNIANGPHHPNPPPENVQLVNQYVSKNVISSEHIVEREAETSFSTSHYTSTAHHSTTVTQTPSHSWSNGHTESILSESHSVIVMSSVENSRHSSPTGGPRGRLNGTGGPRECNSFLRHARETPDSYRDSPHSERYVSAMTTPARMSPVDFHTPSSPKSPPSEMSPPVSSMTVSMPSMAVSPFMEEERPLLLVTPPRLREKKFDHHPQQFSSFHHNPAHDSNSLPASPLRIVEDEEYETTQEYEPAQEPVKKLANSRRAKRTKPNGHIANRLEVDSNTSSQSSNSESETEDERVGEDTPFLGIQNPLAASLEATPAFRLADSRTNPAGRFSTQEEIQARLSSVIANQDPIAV

The first assay concerns the target Neurogenic locus notch homolog protein 2 (Homo sapiens) (UniProt Q04721). The experiment in a line: small molecules binding Notch2 protein – biochemical, small-molecule microarray, 635 nm fluorescence, stem cell growth factors, primary screen (AID 1073). The settings on record: higher = more signal.
`Cc1c(NC(=O)/C(C#N)=C/C=C/c2ccc([N+](=O)[O-])cc2)c(=O)n(-c2ccccc2)n1C` came in with a composite z-score of 1.63. Same read-out and setting: in the case of `COc1ccc([Si](C)(C)[C@H]2[C@H](CC(=O)N(CCO)Cc3ccccc3)O[C@@]3(C(=O)N(Cc4cccc(N5CCCCC5=O)c4)c4ccccc43)[C@@H]2C)cc1` it was 0.262; in that of `O=C1c2ccccc2[C@@]2(Cc3ccccc3N(CC(F)(F)F)C2=O)[C@H](c2ccc(CO)cc2)N1Cc1ccccc1`, -0.661. In the case of `CC(C)C[C@@H]1NC(=O)[C@@H]2C[C@H](C(=O)NCCCCCNC(=O)CS)[C@H](c3ccc(O)cc3)N2C1=O`, the composite z-score worked out at 0.0232. On the same count and under the same terms, next, `COc1ccc(C(O)C2C=CC3C(=O)N(C)C(=O)C3N2Nc2ccccc2)cc1` (configuration not stated): 1.7; `Cc1ccc(S[C@]2(C(=O)NCCN3CCOCC3)CC(=O)N(C(C)C)[C@@H]2c2ccc(CO)cc2I)cc1`: -0.521; `COc1ccc([Si](C)(C)[C@H]2[C@H](CC(=O)N(CCO)Cc3ccccc3)O[C@@]3(C(=O)N(Cc4ccc(N5C(=O)c6cccc7cccc5c67)cc4)c4ccccc43)[C@@H]2C)cc1`: 0.141. `COC(=O)[C@@]1(Cc2ccccc2)[C@H]2c3cc(C(=O)N(C)C)n(CCF)c3C[C@H]2CN1C(=O)c1ccccc1` yielded a composite z-score of 1.31. `C=CCC(OC(C)=O)[C@@H]1[C@@H](N(Cc2ccc(-c3ccccc3)cc2)C(=O)Cc2ccc(OC)cc2)c2cc(OCCCO)ccc2N1C(=O)c1ccc2ccccc2c1` (some centres not stated): the composite z-score is -0.238. The same measure, in the same setting: next, `C=C(C(=O)CC[C@@H](OC(=O)c1cccnc1)c1cccc(OCCO)c1)C(C)C`: -0.0786. Turning to `CCCC=C(CCC)[C@@H](NC(=O)c1ccc(C(=O)OC)cc1)c1ccc(C(=O)OC)cc1`, the composite z-score worked out at 0.423. Consider `[N-]=[N+]=NCc1ccccc1C[C@]1(C(=O)N2CCCCC2)COC(c2ccc(OCCCO)cc2)=N1`, for which the composite z-score was found to be 0.207.

`COC(=O)[C@@]1(Cc2ccc(F)cc2)[C@H]2c3cc(C(=O)N4CCCC4)n(Cc4ccc(OC(F)(F)F)cc4)c3C[C@H]2CN1C(=O)c1ccccc1` had a composite z-score of 1.08.

On to `Cc1ccc(S[C@]2(C(=O)NCc3ccccc3)CC(=O)N(Cc3ccccc3C(F)(F)F)[C@@H]2c2ccc(CO)cc2I)cc1`, for which the composite z-score was -0.717. Still for that read-out and setting: in the case of `COCCOC(=O)N1C(=O)[C@@]2(c3cc(C#CC4(O)CCCCCC4)ccc31)[C@H](C(N)=O)[C@H]1C(=O)O[C@H](c3ccccc3)[C@H](c3ccccc3)N1[C@@H]2c1ccc(OCCO)cc1` it was 1.42; in that of `OCCCc1cc[n+](Cc2cc3c(cc2Br)OCO3)cc1`, -0.914.

The next assay concerns the target Pro-neuregulin-1, membrane-bound isoform (Homo sapiens) (UniProt Q02297). The experiment in a line: small molecules binding neuregulin-1 protein – biochemical, small-molecule microarray, fluorescence 635/667, psychiatric disease protein project, primary screen (AID 1075).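 Note: score combines 667 nm spot fluorescence with signal to noise.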 The settings on record: NRG1 binding, 635 nm fluorescence, higher = more signal.
`CC(C)c1ccc(NN2C(C(O)C3CCCCC3)C=CC3C(=O)N(c4ccccc4)C(=O)C32)cc1` (configuration not stated): the composite z-score came out at 1.22. On to `COc1ccc(C(=O)Nc2ccc(CN3C(=O)[C@]4(O[C@H](CC(=O)N(CCO)Cc5ccccc5)[C@@H]([Si](C)(C)c5ccc(OC)cc5)[C@@H]4C)c4ccccc43)cc2)cc1`, for which the composite z-score was found to be 0.74.

Consider `CCOC(=O)C=C1C[C@@H](c2cccc([N+](=O)[O-])c2)O[C@@H](c2cccc([N+](=O)[O-])c2)O1`, for which the composite z-score worked out at 0.962. The same measure, in the same setting: in the case of `CC[C@@H]1C=C(C(=O)O)[C@H](c2cccc(Cl)c2)N1S(=O)(=O)c1ccc(C)cc1` it was 1.27. On to `C=CCOC(=O)[C@H]1[C@@H]2C(=O)O[C@@H](c3ccccc3)[C@@H](c3ccccc3)N2[C@@H](c2ccc(OCCOC(=O)[C@@H]3C[C@@H]4C(=O)N[C@@H](Cc5ccccc5)C(=O)N4[C@@H]3c3ccc(O)cc3)cc2)[C@]12C(=O)Nc1ccc(I)cc12`, for which the composite z-score came to 0.422. `COC(=O)C1=CC(c2ccc(CO)cc2)=CC(C2CC2)N(Cc2cc3c(cc2Br)OCO3)C=C1C(=O)OC` (configuration not stated) returned a composite z-score of 1.97. Still for that read-out and setting: in the case of `O=C1O[C@H](c2ccccc2)[C@H](c2ccccc2)N2[C@H]1[C@@H](C(=O)O)[C@]1(C(=O)Nc3ccc(C#CC4(O)CCCCCC4)cc31)[C@H]2c1ccccc1OCCO` it was 0.278; in that of `CCCCCCc1nc(-c2ccc(OC)nc2)c(C)c2c1[Si](C(C)C)(C(C)C)OC2`, -0.64; in that of `[N-]=[N+]=NCc1ccccc1[C@H]1OC(c2ccc(OCCCO)cc2)=N[C@@]1(Cc1ccccc1N=[N+]=[N-])C(=O)N1CCOCC1`, 1.96. Still for that read-out and setting: in the case of `C=CCOC(=O)[C@H]1[C@@H]2C(=O)O[C@@H](c3ccccc3)[C@@H](c3ccccc3)N2[C@@H](c2ccc(OCCOC(=O)[C@H]3C[C@H]4C(=O)NCC(=O)N4[C@H]3c3cccc(OCCO)c3)cc2)[C@]12C(=O)Nc1ccc(I)cc12` it was 0.388. Still for that read-out and setting: next, `COCCOC(=O)N1C(=O)[C@@]2(c3cc(C#CCNC(N)=O)ccc31)[C@H](C(N)=O)[C@H]1C(=O)O[C@H](c3ccccc3)[C@H](c3ccccc3)N1[C@@H]2c1ccc(O)cc1`: 0.0637; `C=C1C(=O)C=C2CN(C(=O)c3ccccc3)[C@@](Cc3ccc(F)cc3)(C(=O)OC)[C@@H]12`: 1.89. Take `CC(C)(C)OC(=O)N1[C@@H](C=C(Br)Br)COC1(C)C`: the composite z-score is -0.0961. The same measure, in the same setting: next, `O=C1C[C@@](C(=O)NCC(F)(F)F)(c2ccc([N+](=O)[O-])cc2)[C@@H](c2ccc(CO)cc2I)N1CC12CC3CC(CC(C3)C1)C2`: 1.01; `Cc1cccc([C@H]2C[C@H]3C(Br)=C[C@@]2(CO)C(=O)[C@]32CO2)c1`: 0.131. Same read-out and setting: next, `COC(=O)C(CC#Cc1ccc2c(c1)[C@]1(C(=O)N2)[C@H](c2ccccc2OCCO)N2[C@H](c3ccccc3)[C@H](c3ccccc3)OC(=O)[C@H]2[C@@H]1C(=O)N1CCN(c2ncccn2)CC1)C(=O)OC`: 1.31; `O=C1NC(=O)C2C1C=CC(C(O)c1ccc(F)cc1)N2Nc1ccc(Cl)cc1Cl` (configuration not stated): 1.8; `C=CCOC(=O)[C@@H]1[C@H]2C(=O)O[C@H](c3ccccc3)[C@H](c3ccccc3)N2[C@H](c2ccc(OCCOC(=O)[C@@H]3C[C@@H]4C(=O)N[C@@H](CC(C)C)C(=O)N4[C@@H]3c3ccc(O)cc3)cc2)[C@@]12C(=O)Nc1ccc(I)cc12`: 0.616. On the same count and under the same terms, in the case of `COC(=O)c1ccc(OC)c(/C=C\CC(OC(=O)c2ccncc2)c2ccccc2)c1` (configuration not stated) it was -0.106; in that of `COC(=O)[C@@]1(Cc2ccc(F)cc2)[C@H]2c3cc(C(=O)N4CCCC4)n(CCSCCO)c3C[C@H]2CN1C(=O)c1ccccc1`, 1.82; in that of `Cc1c(NC(=O)/C(C#N)=C/C=C/c2ccc([N+](=O)[O-])cc2)c(=O)n(-c2ccccc2)n1C`, 1.65. Take `COc1ccc([Si](C)(C)[C@H]2[C@H](CC(=O)N(CCO)Cc3ccccc3)O[C@@]3(C(=O)N(Cc4cccc(N5CCCCC5=O)c4)c4ccccc43)[C@@H]2C)cc1`: the composite z-score came out at 0.535. On to `O=C1c2ccccc2[C@@]2(Cc3ccccc3N(CC(F)(F)F)C2=O)[C@H](c2ccc(CO)cc2)N1Cc1ccccc1`, for which the composite z-score was found to be 0.0876. Same read-out and setting: in the case of `CC(C)C[C@@H]1NC(=O)[C@@H]2C[C@H](C(=O)NCCCCCNC(=O)CS)[C@H](c3ccc(O)cc3)N2C1=O` it was 1.75; in that of `COc1ccc(C(O)C2C=CC3C(=O)N(C)C(=O)C3N2Nc2ccccc2)cc1` (configuration not stated), 2.03.

As to `Cc1ccc(S[C@]2(C(=O)NCCN3CCOCC3)CC(=O)N(C(C)C)[C@@H]2c2ccc(CO)cc2I)cc1`, the composite z-score was found to be 1.69. In turn, `COc1ccc([Si](C)(C)[C@H]2[C@H](CC(=O)N(CCO)Cc3ccccc3)O[C@@]3(C(=O)N(Cc4ccc(N5C(=O)c6cccc7cccc5c67)cc4)c4ccccc43)[C@@H]2C)cc1` yielded a composite z-score of 1.14. `COC(=O)[C@@]1(Cc2ccccc2)[C@H]2c3cc(C(=O)N(C)C)n(CCF)c3C[C@H]2CN1C(=O)c1ccccc1` registered a composite z-score of 2.17.

As to `C=CCC(OC(C)=O)[C@@H]1[C@@H](N(Cc2ccc(-c3ccccc3)cc2)C(=O)Cc2ccc(OC)cc2)c2cc(OCCCO)ccc2N1C(=O)c1ccc2ccccc2c1` (some centres not stated), the composite z-score is -0.157. On the same count and under the same terms, in the case of `C=C(C(=O)CC[C@@H](OC(=O)c1cccnc1)c1cccc(OCCO)c1)C(C)C` it was -0.145. For the molecule `CCCC=C(CCC)[C@@H](NC(=O)c1ccc(C(=O)OC)cc1)c1ccc(C(=O)OC)cc1`, the composite z-score is 0.203. Same read-out and setting: in the case of `[N-]=[N+]=NCc1ccccc1C[C@]1(C(=O)N2CCCCC2)COC(c2ccc(OCCCO)cc2)=N1` it was 1.13. On the same count and under the same terms, next, `COC(=O)[C@@]1(Cc2ccc(F)cc2)[C@H]2c3cc(C(=O)N4CCCC4)n(Cc4ccc(OC(F)(F)F)cc4)c3C[C@H]2CN1C(=O)c1ccccc1`: 0.621. The same measure, in the same setting: in the case of `Cc1ccc(S[C@]2(C(=O)NCc3ccccc3)CC(=O)N(Cc3ccccc3C(F)(F)F)[C@@H]2c2ccc(CO)cc2I)cc1` it was 1.56; in that of `COCCOC(=O)N1C(=O)[C@@]2(c3cc(C#CC4(O)CCCCCC4)ccc31)[C@H](C(N)=O)[C@H]1C(=O)O[C@H](c3ccccc3)[C@H](c3ccccc3)N1[C@@H]2c1ccc(OCCO)cc1`, 0.775; in that of `OCCCc1cc[n+](Cc2cc3c(cc2Br)OCO3)cc1`, 1.23.
